Several values for one entry are separate records, joined by “and”; a condition that tells them apart may be missing. Identical values can stand only once. Hit rate of the full screen: of about 370,000 compounds, about 3,800 (1%) were called active. For the sample, actives were picked, then their nearest neighbours and some compounds at random. A number with no mark means an inactive call. Cut-off read from the data, not from the text of the source: active = activation above about 7.8%; inactive = the rest.

This assay can be described thus: SMARCA2 (BRM) function activators, primary screen, cell-based, luminescence, high throughput (AID 652017).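 Note: 0% = vehicle wells and 100% = reference activator wells.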 The following applies: MG213 cells, MMTV-luciferase reporter, dexamethasone, overnight; at 9.1 µM; active compounds read high.
On to `Cc1cc(C)n2c(Nc3c(C)cccc3C)c(CCc3ccccc3)nc2n1`, for which the activation is 0.46%.

Take `CC(=O)c1sc(N)nc1C`: the activation was -0.52% and -1.75%.

For the compound `CCC(c1nc2ccccc2[nH]1)n1c(=O)c(-c2cccs2)nc2ccccc21` (configuration not stated), the activation was -3.44%.

`O=C(COC(=O)c1cccnc1Cl)NC12CC3CC(CC(C3)C1)C2`: the activation was -0.27%.

With `COc1ccc(-c2cc(-c3nnc(SCC(=O)Nc4cccc5ccccc45)n3N)[nH]n2)cc1`, the activation was -3.63%.

With `CC(NC(=S)Nc1ccc(OC(F)F)cc1)c1ccc(F)cc1` (configuration not stated), the activation was -2.75%.

Consider `O=C1NC[C@@H](CCCCN2CCN(CCc3ccc(O)cc3)C(=O)C2=O)N(CC2CCCCC2)C1=O`, for which the activation was 0.65%.

As for `COC(=O)[C@]12C[C@H](CC(=O)NCc3ccccc3)C(=O)N(CCC3=CCCCC3)C1=C[C@H](C(C)C)O[C@@H]2C1CC1`, the activation was 0.2%.

For `CC(=O)Oc1ccc(-c2cccc(C(=O)N3CCCCC3)c2)cc1`, the activation was 1.59%.

Turning to `CCN(CC)C(=O)CSc1nnc(-c2cccc(OC)c2)o1`, the activation is 8.29% (active).

As for `CCCCn1nc(C(=O)Nc2cccc(C(=O)NC3CC3)c2)c2ccccc2c1=O`, the activation was 1.35%.

On to `Cc1cc(C)c2nc(NC(=O)C3CCCO3)sc2c1` (configuration not stated), for which the activation was 7.96% (active).

With `CS(=O)(=O)N1CCN(C(=O)CSc2ccccc2)CC1`, the activation was -2.96%.

Regarding `O=C(OC12CCCN(C1)/C(=C/c1ccccc1)C2)c1ccco1` (configuration not stated), the activation was -4.02%.

Turning to `CCOC(=O)c1nnn(CC(=O)Nc2cccc(F)c2)c1C(=O)OCC`, the activation is -2.09%.

Regarding `CCCCn1nnnc1C(c1ccccc1)N1CCN(c2ccccc2OC)CC1` (configuration not stated), the activation was -1.13%.

Consider `Cc1cccc(NC(=O)C[C@H]2CC[C@H]3[C@@H](COc4ccc(NC(=O)Nc5ccccc5)cc4C(=O)N3C)O2)c1`, for which the activation was 2.72%.

Take `O=Cc1ccc(OCc2cn3ccccc3n2)cc1`: the activation is -6.54%.

`CCOc1ccc(N(CC(=O)Nc2c(C)n(C)n(-c3ccccc3)c2=O)S(=O)(=O)c2ccc(Cl)s2)cc1`: the activation is 3.83%.

For the compound `CCOC(=O)c1sc2nc(C)nc(SCC(N)=O)c2c1C`, the activation is -1.05%.

With `O=C(Nc1cccc([N+](=O)[O-])c1)N1CCc2ccccc2C1`, the activation was 12.9% (active).

Consider `C=CCN(C)CC#Cc1ccccc1`, for which the activation was 0.78%.

On to `COc1cccc(C(=O)Nc2cc3c(cc2Br)OCCCO3)c1`, for which the activation was 11% (active).

Turning to `Cc1nc2cc(S(=O)(=O)C(F)(F)F)ccc2s1`, the activation was 5.28%.

On to `Cc1ccccc1OCCC(=O)Nc1c(C)n(C)n(-c2ccccc2)c1=O`, for which the activation was -3.07%.

With `CCCCn1c(N)c(N(CC(C)C)C(=O)c2cccc(S(=O)(=O)N3CC(C)OC(C)C3)c2)c(=O)[nH]c1=O` (configuration not stated), the activation was -0.77%.

Take `Cc1c(C#N)c(NC(=O)c2ccccc2)n(Cc2ccccc2)c1C`: the activation was -1.06%.

In the case of `COc1ccc(C(=O)Nc2ccc(C3(C#N)CCCC3)cc2)cc1OC`, the activation was 1.54%.

On to `Cc1ccsc1C(=O)NC1CCCCC1C` (configuration not stated), for which the activation was -1.24%.

For the compound `C=CCN1C(=O)[C@@H](CC(=O)NCCCCc2ccccc2)[C@]2(C(=O)OCC)CCCCC/C=C/12`, the activation is -5.79%.

On to `CO/N=C/CC(=O)c1ccc(OC)cc1`, for which the activation is 4.21%.

For the compound `CC(=O)C1(C(=O)Nc2nccs2)CC(c2ccccc2C(F)(F)F)=NO1` (configuration not stated), the activation is -1.46%.

With `CCc1cc2c(=O)c(-c3ccon3)c(N)oc2cc1OC`, the activation is 8.66% (active).

On to `O=C(CSc1nc2ccccc2[nH]1)c1cccs1`, for which the activation is 8.32% (active).

`COC(=O)c1cc(S(=O)(=O)N2CCN(c3ccccc3C)CC2)cn1C`: the activation was -6.95%.

Regarding `O=C(CCCCCn1c(=S)[nH]c2ccsc2c1=O)NC1CCCCC1`, the activation was 8.72% (active).

For the compound `Cn1c(SCC(=O)Nc2cccc(NC(=O)c3cccs3)c2)nnc1-c1ccncc1`, the activation is 2.18%.

As to `CC1(C)CC(=O)C=C(NCCN2CCNCC2)C1`, the activation is -1.09%.

For `O=C(O)Cn1c(Cc2ccccc2)nc2ccccc21`, the activation was -0.68%.

As for `O=C(C1CCCO1)N(Cc1ccccc1)c1ccccc1` (configuration not stated), the activation was -1.33%.

With `Cc1ccc(NS(=O)(=O)c2ccc(C(C)C)cc2)cc1S(=O)(=O)N1CCOCC1`, the activation is -0.94%.

Consider `CC(CCN1CCC(C(O)(c2ccccc2)c2ccccc2)CC1)Oc1ccc(Cl)cc1` (configuration not stated), for which the activation is -5.29%.

As for `CSc1nnc(SCc2nc3sc(C(=O)O)c(C)c3c(=O)[nH]2)s1`, the activation was -1.68%.

Take `O=C(CSc1nnc(COc2ccccc2)n1Cc1ccco1)c1ccc2ccccc2c1`: the activation was -6.31%.

For the compound `Cc1ccc(-c2nc3ccc(Br)cn3c2Cc2ccccc2C(F)(F)F)cc1`, the activation is 8.44% (active).

Turning to `Cc1cc(-c2n[nH]c(=S)n2/N=C/C(Br)=C/c2ccccc2)n[nH]1`, the activation is 12.8% (active).

Regarding `C=CCN1C(=O)[C@@H](CC(=O)N2CCN(C(=O)OCC)CC2)[C@]2(C(=O)OCC)CCCCC/C=C/12`, the activation is 0.06%.

Consider `COCn1c(COc2ccccc2)nc2ccccc21`, for which the activation was 9.21% (active).

As to `CCCCc1ccc(NC(=S)N2CCCC(CO)C2)cc1` (configuration not stated), the activation is 15% (active).

Turning to `Cc1cc(C)n(C(=O)CCNC(=O)c2ccccc2Cl)n1`, the activation is 0.01%.

Turning to `O=C(O)CSCc1ccc(C(=O)O)o1`, the activation was 0.73%.

On to `COc1cc(NC(=S)NCc2ccco2)c(OC)cc1Cl`, for which the activation was 0.64%.

On to `CN(C)C(CNC(=O)c1ccc(OCc2cn3ccccc3n2)cc1)c1ccco1` (configuration not stated), for which the activation is 11.2% (active).

On to `Cc1ccc(SCC(=O)NC(=O)NCc2ccco2)c(C)c1`, for which the activation was -0.59%.

Take `COC(=O)Cc1ccc(NC(=S)NCc2ccco2)cc1`: the activation is -1.02%.

Take `Cc1ccc(C)c(NC2=NCC(=O)N2c2ccc3c(c2)OCCO3)c1`: the activation was 2.74%.

On to `COc1ccc(-c2cc(-c3ccc(N)cc3)nc(N)c2C#N)cc1OC`, for which the activation was 8.11% (active).

(Values after PubChem BioAssay AID652017 (The Scripps Research Institute Molecular Screening Center, 2013).)
